# Assay outcomes as filed in PubChem.
# KB-3-1 tox – qHTS assay for MDR1-selective chemotherapeutics: Primary screen using the parental adenocarcinoma cell KB-3-1; Potency, µM (series often up to 46.1 µM), usual class: cytotoxic; actives 1.4% (n = 400,000); KB-3-1 viability, CellTiter-Glo ATP luminescence, 72 h; note: potency is the fitted concentration of half-maximal effect; % is set by controls: 0 for no effect and ±100 for the full control effect; nearly all actives have a fitted effect of over 60% in size
#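 Here the drug-naive KB-3-1 line serves as comparator for MDR sub-line selectivity; cells received compound titrations, 72 h at 37 °C, then CellTiter-Glo readout.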
# KB-V1 MDR tox – qHTS assay for MDR1-selective chemotherapeutics: Primary screen using the drug-selected MDR subline cells KB-V1; actives 3.4% (n = 400,000); KB-V1 MDR cells viability, CellTiter-Glo, 72 h; Potency, µM (highest dose often 46.1 µM), hits mostly cytotoxic; note: potency is the fitted concentration of half-maximal effect; % is set by controls: 0 for no effect and ±100 for the full control effect; nearly all actives have a fitted effect of over 60% in size
#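 qHTS viability screen in drug-selected KB-V1 MDR cells: 72 h compound treatment at 37 degrees C, ATP luminescence end point.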
# Giardia kill – Small Molecules that selectively kill Giardia lamblia: qHTS; AID 540267, 2011; activity change, % at 7.66 µM, hits read low; actives 0.15% (n = 340,000); Giardia lamblia trophozoite viability; in the data active = activity change below about -80%; inconclusive = between about -30% and that limit;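 note: parasites exposed to compound for two days anaerobically before the ATP read; % is set by controls: 0 for no effect and ±100 for the full control effect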
#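 Luminescence from cellular ATP indicates surviving trophozoites (100 cells/well) following 48 hrs anaerobic compound treatment at 37 deg C; signal develops 15-30 min at room temperature.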
# SW480 rereplic – A quantitative high throughput screen for small molecules that induce DNA re-replication in SW480 colon adenocarcinoma cells; SW480 DNA re-replication, Hoechst DNA content imaging, 48 h; Potency, µM (series often up to 46.1 µM), inactives show at the highest dose re-replication activation, usual class: activators; actives 1.8% (n = 340,000); AID 624297, 2012; note: potency is the fitted concentration of half-maximal effect; % of control where 0% means no effect; nearly all actives have a fitted effect of over 55% in size
#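 Compounds, transferred as 23 nL by pin tool, were incubated with cells for 48 hr; DNA content per nucleus was then quantified by Hoechst staining and fluorescence plate imaging.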
# ASM inhibitor – Inhibitors of Secretory Acid Sphingomyelinase (S-ASM): qHTS | Potency, µM (titrated, usually from 57.5 µM), for inactives: at the top dose activity change, negative = inhibition, usual class: inhibitors | actives 0.006% (n = 340,000) | placental ASM, HMU-PC fluorogenic substrate, 60 min | Sphingomyelin phosphodiesterase (Homo sapiens), P17405; note: potency is the fitted concentration of half-maximal effect
# Target sequence (P17405 47-631 limits assumed): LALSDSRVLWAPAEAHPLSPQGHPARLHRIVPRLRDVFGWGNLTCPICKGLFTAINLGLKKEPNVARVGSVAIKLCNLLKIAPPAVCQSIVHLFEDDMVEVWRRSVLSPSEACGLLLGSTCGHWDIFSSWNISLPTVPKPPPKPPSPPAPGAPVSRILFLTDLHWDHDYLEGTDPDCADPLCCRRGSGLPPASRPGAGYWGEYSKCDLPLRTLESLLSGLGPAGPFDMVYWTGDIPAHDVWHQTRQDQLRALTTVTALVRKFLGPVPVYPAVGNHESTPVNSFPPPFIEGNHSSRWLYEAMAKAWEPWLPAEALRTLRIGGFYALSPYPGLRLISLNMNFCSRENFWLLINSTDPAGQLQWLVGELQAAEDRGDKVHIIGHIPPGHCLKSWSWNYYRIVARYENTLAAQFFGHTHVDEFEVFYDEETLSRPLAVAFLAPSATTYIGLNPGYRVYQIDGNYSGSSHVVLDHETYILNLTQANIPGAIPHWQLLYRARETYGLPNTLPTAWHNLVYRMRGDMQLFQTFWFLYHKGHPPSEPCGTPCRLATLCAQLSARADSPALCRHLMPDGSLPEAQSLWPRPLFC
#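 Human placenta-derived ASM enzyme was preincubated with compound for 10 minutes at room temperature, then given fluorogenic substrate HMU-PC0 (9 uM final) for 60 minutes at 37 °C; a pH 10 stop preceded fluorescence reading at Ex 386/Em 447 nm.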
# MCF10A rerep – A quantitative high throughput screen for small molecules that induce DNA re-replication in MCF 10a normal breast cells; actives 2.9% (n = 350,000); Potency, µM (doses to about 46.1 µM), for inactives: top-dose activity, positive = re-replication, usual class: activators; MCF 10A DNA re-replication, Hoechst nuclear intensity, 48 h; note: potency is the fitted concentration of half-maximal effect; % of control where 0% means no effect; nearly all actives have a fitted effect of over 50% in size
# * = called active by the depositor; i = inactive; ? = inconclusive; · = no result shown; ! = not active in a repeat; [ ] = remark or other dose. The list is not random: actives were taken first. Their share in the collection is about 6.9%. Unless noted, calls come from the whole dose curve; as a rule, active = well fitted curve in the direction sought with a large enough effect; inconclusive = small, poorly fitted or top-dose-only effect, or another doubt; inactive = no such curve, though single readings can be large; an effect the other way counts as inactive or inconclusive.
SMILES,KB-3-1 tox,KB-V1 MDR tox,Giardia kill,SW480 rereplic,ASM inhibitor,MCF10A rerep
O=C(Nc1cccn(Cc2c(Cl)cccc2Cl)c1=O)C1CC1,i,i,-11,-140%,1%,-10%
O=C(c1ccc(CS(=O)c2cccc(Cl)c2)o1)N1CCOCC1 (centres undefined),i,i,-13,2%,8%,3%
N#C/C(=C\c1ccco1)C(=O)NCc1ccccc1,i,i,-3,-160%,-4%,-4%
N#CC(C#N)=C1C=CC=CN1/C(=C\c1ccco1)C(=O)c1ccc(-c2ccccc2)cc1,i,i,-18,·,-22%,3.3µM*
O=C(c1cc(COc2ccc(F)cc2F)on1)N1CC[C@@H]2CCCC[C@H]2C1,i,i,-9,0%,-3%,5%
CSc1ccc(NC(=O)Nc2cc(C)ccn2)cc1,i,i,-15,-10%,3%,4%
Cn1c(CN2CCCCC2)nc2cc(NC(=O)c3ccccc3)ccc21,i,8.2µM*,12,5%,24%,-5%
Cc1ccc(S(=O)(=O)Nc2cccc(C(=O)NCC(c3ccco3)N3CCCC3)c2)cc1F (centres undefined),?,?,1,23µM*,17%,21%
Cc1onc(-c2c(Cl)cccc2Cl)c1C(=O)N/N=C(\N)COc1ccc(Cl)cc1,4.1µM*,i,-7,1%,-3%,?
CO[C@@H]1C[C@H](O[C@H]2[C@@H](C)[C@H](O[C@@H]3O[C@@H](C)C[C@@H](N(C)C)[C@@H]3OC(C)=O)[C@H](C)C[C@]3(CO3)C(=O)[C@H](C)[C@H](OC(C)=O)[C@H](C)[C@H](C)OC(=O)[C@@H]2C)O[C@H](C)[C@@H]1OC(C)=O,·,·,·,-1%[20.6 µM],·,9%[20.6 µM]
CCn1c(=O)n(CC)c2cc(N3CCCC3)c(NC(=O)Nc3cc(C)cc(C)c3)cc21,i,?,·,·,·,·
Cc1ccn(-c2n[nH]c(C)c2[N+](=O)[O-])n1,i,i,-8,0%,0%,-6%
CCOc1cccc(C2C=C(c3ccc4c(c3)OCO4)NC(c3ccccc3F)N2)c1O (centres undefined),i,i,?,·,·,·
CCCCCCCC[n+]1cccc2c3ccccc3ccc21,?,i,11,?,305%,?
Cc1ccc(NCc2ccc(O)c3ncccc23)cc1,i,i,5,?,-1%,5%
O=C(NCCC(=O)N1CCN(S(=O)(=O)c2ccc(Cl)cc2)CC1)Nc1ccccc1,i,i,-11,2%,-3%,26%
Cc1cc(C)c2c(CC(=O)Nc3ccccc3C(F)(F)F)coc2c1,i,i,·,·,·,·
CC(C(=O)Nc1ccccc1-c1ccccc1)N(C)Cc1nc2ccccc2c(=O)[nH]1 (centres undefined),?,12µM*,-6,?,-1%,?
Nc1nc(Nc2ccccc2)nc(NCc2ccco2)c1[N+](=O)[O-],i,16µM*,-19,-5%,?,?
COc1ccc(C(=O)/C=C/C(=O)N(CC(=O)NC2CCCCC2)CC2CCCO2)c(O)c1 (centres undefined),?,?,-11,-21%,0%,12µM*
O=C(COC(=O)c1cc([N+](=O)[O-])ccc1NCCO)c1ccccc1,?,21µM*,-7,?,-2%,-1%
COC(=O)C1=C(C)NC(C)=C(C(=O)OCC(C)C)C1c1ccccc1[N+](=O)[O-] (centres undefined),i,3.7µM*,18,?,-2%,27µM*
CC(C)(C)OC(=O)N1CCC(c2c(C(=O)NCc3cccs3)cnn2-c2ccc(F)cc2F)CC1,i,i,·,·,·,·
COCCNC(=O)C12CC3CC(C1)CC(c1ccccc1)(C3)C2,i,i,-9,-10%,4%,7%
Cc1ccc(NC(=O)c2cc(C)n(-c3ccccc3)c2C)cc1,i,i,?,3%,-4%,3.3µM*
SMILES,KB-3-1 tox,KB-V1 MDR tox,Giardia kill,SW480 rereplic,ASM inhibitor,MCF10A rerep
CCCCCCc1cc2cc(-c3nnc(-c4ccccc4OC)o3)c(=O)oc2cc1O,?,16µM*,8,1.2µM*,326%,6%
Cc1ccc(OCC(=O)Nc2cc(-c3nc4cc(Cl)ccc4o3)ccc2C)c(C)c1,i,i,·,·,·,·
CS(=O)(=O)N1CCC(C(=O)N2CCc3ccccc3C2)CC1,i,i,0,1%,1%,-2%
COc1ccc(-c2nc(NC(=O)C3CC(=O)N(c4ccc5c(c4)OCCO5)C3)sc2C)cc1 (centres undefined),13µM*!,?,0,4.1µM*,-6%,3.3µM*
C=CCOC(=O)C1=C(C)NC(=O)NC1c1cn(-c2ccccc2)nc1-c1cccs1 (centres undefined),i,21µM*,-6,-6%,-15%,10%
Cc1ccc(Sc2ccc([N+](=O)[O-])cc2[N+](=O)[O-])nc1,?,i,-19,?,-7%,?
O=C(CCN1CCC(c2ccccc2)C1)c1ccc2c(c1)OCCO2 (centres undefined),i,i,3,?,-7%,13µM*
CCSc1nc2c(c(=O)n(C)c(=O)n2C)n1Cc1ccc(Cl)cc1,i,13µM*,-3,-10%,-6%,5%
COc1ccc(S(=O)(=O)Cc2ccc(C(=O)N3CCN(c4cccc(C)c4C)CC3)o2)cc1,?,?,5,21µM*,-7%,?
CCOc1ccccc1C(=O)OCC(=O)NCCNC(=O)COC(=O)c1ccccc1OCC,?,i,8,-27%,-1%,-9%
CC(OC(=O)c1ccc([N+](=O)[O-])s1)C(=O)NC1CCCCC1C (centres undefined),i,i,-86*,22%,-9%,-2%
COc1ccc(Br)cc1C1NC(c2ccc3c(c2)OCO3)=CC(c2ccccc2O)N1 (centres undefined),i,?,-17,·,·,·
CCCn1nc(NC(=O)c2ccncc2)c2cc3ccccc3nc21,i,i,-10,1%,16%,5%
O=C(NNC(=O)c1cc([N+](=O)[O-])ccc1Cl)c1cccnc1,i,i,3,-12%,2%,-9%
CCc1ccc2nc(N(CCCN(C)C)C(=O)c3ccc(S(=O)(=O)N(C)C4CCCCC4)cc3)sc2c1,?,i,-6,?,-13%,18µM*
O=C(CCCn1c(=S)[nH]c2ccc(Br)cc2c1=O)N1CCN(c2ccccn2)CC1,i,2.9µM*,9,?,0%,?
Cc1ccc2[nH]c(=O)c(CN(CCCO)Cc3nnnn3Cc3ccccc3)cc2c1,i,i,-3,·,·,·
COC(=O)c1c(-c2ccc(Cl)cc2)noc1N1CCN(c2cc(C)ccc2C)CC1,i,i,·,·,·,·
CCOc1ccc(NC(=O)Cn2cc(C(=O)c3ccc(C)c(C)c3)c(=O)c3cc(F)ccc32)cc1,i,i,·,·,·,·
CCCn1nnc(NC(=O)COc2ccc(Cl)cc2)n1,i,i,-16,-2%,0%,8%
CC(=O)c1cccc(NC(=O)c2oc(=O)c3ccccc3c2-c2ccccc2)c1,i,i,·,·,·,·
CCn1ncc(CN2CCCC(C(=O)Nc3cccc(-c4cc5ccccc5[nH]4)c3)C2)c1C (centres undefined),?,?,3,?,-18%,16µM*
